HSF1 activator = increases HSF-1 driven luciferase reporter signal; 300,000 tested, 1.7% active; AID 504408; NIH3T3-HGL HSF-1 luciferase reporter, MG132, 8 h; 100% = twice DMSO control signal; activation, % at 9 µM;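 active means mean replicate activation of at least 50% with a set share of replicates each reaching 50%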
esBAF inh = blocks esBAF chromatin remodeling in mouse ES cells | Bmi1-luciferase knock-in reporter, 24 h; 100% = twice the neutral-well signal | reporter increase, % at 12.5 µM | 350,000 tested, 2% active | AID 602393; in the data active means activation above about 40%;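 further: a rise in the Bmi1 reporter signal indicates esBAF inhibition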
MITF TRPM1 HTS = MITF TRPM1 promoter activation in melanoma cells | SK-MEL-5 TRPM1-promoter luciferase, 24 h; % of positive control, neutral wells = 0 | activation, % at 12.5 µM | 300,000 tested, 0.75% active | AID 588334;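 active means mean activation of at least 80% with every replicate also reaching 80%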
Wnt act = Wnt/beta-catenin pathway activation. Wnt/beta-catenin reporter cell assay, activator, plate reader. activation, % at 9.35 µM. 300,000 tested, 1.2% active. AID 743398; in the data active means activation above about 30%, passing the limit was not always enough
HSF1 inh = HSF1 inhibition; NIH3T3-HGL HSE-luciferase, MG132-induced, luminescence 8 h; hits give low values; activity change, negative = inhibition, % at 7.5 µM (by protocol); 300,000 tested, 0.77% active;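 active means more than half of replicate wells show activity change below -50%, luminescence cut by over half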;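 further: luciferase reports HSF-1 transcriptional activity via heat shock element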
SMARCA2 act = activators of SMARCA2 function; AID 652017; activation, % at 9.1 µM; 370,000 tested, 1% active; MG213 cells, MMTV-luciferase reporter, dexamethasone, overnight; in the data active means activation above about 7.8%
A number is an active result; 0 = inactive; ? = inconclusive; - = no result shown. Shown are actives, neighbours in structure and some others; about 4.3% of the full set was active somewhere.

SMILES	HSF1 activator	esBAF inh	MITF TRPM1 HTS	Wnt act	HSF1 inh	SMARCA2 act
COc1ccc2c(c1)[N+](C)(C)C(C)(C)C=C2C	0	0	0	0	0	0
Cc1noc(C)c1COc1ccccc1C(=O)N(C)CC(=O)Nc1ccc(Cl)c(Cl)c1	0	0	0	0	0	0
C=CCn1c(SCC(=O)c2ccc(-c3ccccc3)cc2)nnc1-c1ccc(OC)cc1	-	-	-	-	-	0
COc1ccc(S(=O)(=O)Cc2ccc(C(=O)NCCCN(C)c3ccccc3)o2)cc1	60	0	0	0	0	0
Clc1ccc(OCc2nc3ccccc3[nH]2)cc1	77.3	85.2	88.0	0	0	0
C[C@@H](NC(=O)C[C@H]1C=C[C@@H](NC(=O)c2cccnc2)[C@@H](CO)O1)c1ccccc1	-	0	-	-	-	-
CCOC(=O)CSc1ccc2nnc(-c3ccncc3)n2n1	55	0	-	0	0	0
Cc1ccc(Nc2nc3c(c(=O)[nH]2)CCCC3)cc1	-	69.9	0	-	-	0
C/C(=N\OC(=O)NC(C)C)c1sc(-c2ccccc2)nc1C	0	63	105	0	0	0
O=C(c1ccco1)N1CCn2c1nc1ccccc12	0	46.5	-	-	0	0
Cc1cc(COc2ccccc2)oc1C(=O)O	0	51	-	0	0	0
COc1ccc2c(COC(=O)CCS(=O)(=O)c3ccc(C)cc3)cc(=O)oc2c1	0	0	0	0	-73.3	0
CCCCCCC#Cc1cncc(C(=O)NNC(=O)Nc2cc(Cl)cc(Cl)c2)c1	0	-	-	42.3	0	0
COc1ccc(/C=C2/CCc3ccccc3C2=O)cc1OC	0	0	0	50	0	0
O=C(CCCc1ccccc1)Nc1ccccc1C(F)(F)F	0	72	-	0	0	0
CO[C@@H]1CN(C)C(=O)c2ccc(NC(=O)c3ccccc3)cc2OC[C@@H](C)N(C(=O)C2CC2)C[C@@H]1C	-	0	-	-	-	-
O=C(NCC[C@H]1CC[C@H](NC(=O)c2cnccn2)[C@H](CO)O1)Nc1ccc(Cl)cc1	-	0	-	-	-	-
O=C(OCc1nnc(-c2ccc(Cl)cc2)o1)c1ccncc1	0	0	-	0	0	0
Cc1ncoc1C(=O)Nc1ncc([N+](=O)[O-])s1	0	-	0	37	0	0
Cn1cnc2cc(NC(=O)c3cccs3)ccc21	?	-	93	0	0	0
CC(C)NC(=O)N(C)C[C@@H]1OCCCC[C@H](C)Oc2ccc(NS(=O)(=O)c3ccccc3)cc2C(=O)N([C@@H](C)CO)C[C@@H]1C	-	0	-	-	-	-
COc1cccc2cc(C(=O)NCc3ccccc3Br)c(=O)oc12	0	41	0	0	0	0
Nc1cc[n+](CC(=O)Nc2ccccc2)cc1	56	-	0	-	0	0
COc1ccc2c(COC(=O)CNS(=O)(=O)c3ccc(C)c(C)c3)cc(=O)oc2c1	-	0	0	0	-	0
CSc1nnc2c(n1)OC1(Nc3ccccc3-2)C(=O)Nc2ccccc21 (stereo not given)	0	-	0	0	0	0
SMILES	HSF1 activator	esBAF inh	MITF TRPM1 HTS	Wnt act	HSF1 inh	SMARCA2 act
O=C(Nc1nc2ccccc2[nH]1)Nc1ccccc1F	?	0	0	0	0	0
C[C@@H]1CN([C@@H](C)CO)C(=O)Cc2cc(NC(=O)NC3CCCCC3)ccc2O[C@H]1CN(C)Cc1ccccc1	-	0	-	-	-	-
O=C(COc1ccccc1Cl)N1CCc2ccccc2C1	0	0	-	0	0	0
CO[C@@H]1CN(C)C(=O)c2cc(NS(=O)(=O)c3ccccc3)ccc2OC[C@H](C)N(Cc2ccccn2)C[C@@H]1C	-	0	-	-	-	-
CC(C)Cc1nnc(NC(=O)Nc2ccccc2)s1	0	53	96	38	0	0
O=C(/C=C/c1ccc(F)cc1)Nc1nc2ccccc2[nH]1	55	-	-	-	0	-
COc1ccc(NC(=O)N(C)C[C@@H]2Oc3ccc(NC(=O)NC4CCCCC4)cc3CC(=O)N([C@@H](C)CO)C[C@H]2C)cc1	-	0	-	-	-	-
COc1cc(/C=N/Nc2ccc(F)cc2F)cc(OC)c1OC	0	-	0	0	0	0
CN(C)/C=N/c1sc2c(c1C#N)CCCC2	0	0	0	0	0	0
O=C([C@@H]1[C@@H](CO)[C@@H]2Cn3c(ccc(-c4ccccc4F)c3=O)[C@H]1N2C(=O)C1CCC1)N1CCOCC1	-	0	-	-	-	-
COc1ccc(NC(=O)N(C)C[C@H]2OCCCC[C@H](C)Oc3ccc(NC(=O)c4ccccc4)cc3C(=O)N([C@H](C)CO)C[C@@H]2C)cc1	-	0	-	-	-	-
Cc1ccc(CN2CCCCC(NC(=O)c3cccc(C(F)(F)F)c3)C2=O)cc1 (stereo not given)	-	-	-	-	-	0
Cc1ccc(C(=O)Nc2ccccc2Sc2ccccc2)cc1	57	-	0	0	0	0
CCOc1ccc(C(=O)Nc2nnc(NC(=S)Nc3ccccc3)s2)cc1	0	0	0	0	0	0
O=C(C[C@@H]1CC[C@@H]2[C@H](COC[C@H](O)CN2Cc2cccc(C(F)(F)F)c2)O1)NCc1ccncc1	-	0	-	-	-	-
Cc1ccc(C(=O)Nc2nnc(NC(=S)Nc3ccccc3)s2)cc1	0	56	0	0	0	0
O=c1c2ccccc2c(C=Nc2ccc(O)cc2)c(O)n1Cc1ccccc1	79	?	0	0	0	0
CC(=O)Nc1ccc2c(c1)C(=O)N(C)[C@H]1CC[C@H](CC(=O)N3CCc4ccccc4C3)O[C@H]1CO2	-	0	-	-	-	-
CC(C)C#Cc1ccc2c(c1)O[C@H](CN(C)CC1CCOCC1)[C@@H](C)CN([C@@H](C)CO)S2(=O)=O	-	0	-	-	-	-
Cc1cc(C(=O)Nc2ccc(Br)cc2)cs1	0	-	0	45.0	0	0
Clc1ccc(-n2ncc3c(NCCCn4ccnc4)ncnc32)cc1	0	0	-	-	0	0
Cc1cc(C(=O)OCC(=O)NCCc2ccccc2)c(C)o1	0	0	0	-	0	0
CN1CCN(C(c2ccc(C(F)(F)F)cc2)c2cc(Cl)c3cccnc3c2O)CC1 (stereo not given)	0	-	-	0	0	0
COc1ccc2cc(CCNC(=O)c3cccs3)c(=O)[nH]c2c1	0	72	90	51	0	0
CC(=O)Nc1cccc(NC(=O)CCCC(=O)O)c1	0	0	0	40	0	0
C=C(C)CN(CC)c1nc(N)c(C#N)c(CC#N)c1C#N	75	0	0	0	0	0
C[C@@H]1CCCCO[C@@H](CN(C)S(C)(=O)=O)[C@@H](C)CN([C@H](C)CO)C(=O)c2cc(NC(=O)c3ccccc3)ccc2O1	-	0	-	-	-	-
COc1ccc(C/C(C)=N/NC(=S)Nc2ccc(C(C)C)cc2)cc1	0	0	0	-	0	0
COc1cccc(-c2cnc3c(c2)C(=O)N([C@@H](C)CO)C[C@@H](C)[C@H](CN(C)CC2CCCC2)O3)c1	-	0	-	-	-	-

Assay outcomes: PubChem BioAssay, several laboratories
